Calls of active or inactive are those of the source. Rule for the calls: active = hit-call score of the fitted dose curve at least 0.9, where 1 is the maximum; inactive = score below 0.9.
Tests used:
[1] = ATG_NFI_CIS: Attagene CIS-FACTORIAL HepG2 Assay for human Nuclear Factor I (NFI) (AID 2282989); conditions: HepG2 cis-regulatory reporter, NFI response element transcription; actives raise or lower the signal
Summary of the method: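 Cells: human liver HepG2, transiently transfected with promoter-regulated reporter transcription units. Exposure 24 h. Detection: fluorescent RT-PCR products separated by capillary electrophoresis, normalised to DMSO negative control.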

[2] = molecular target: Myc proto-oncogene protein (Homo sapiens) (UniProt P01106); experiment: ATG_Myc_CIS: Attagene CIS-FACTORIAL HepG2 Assay for human Myelocytomatosis (Myc) Proto-Oncogene Transcription Factor (AID 2282990); conditions: HepG2, Attagene cis-reporter transcription factor activity; actives raise or lower the signal
Summary of the method: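 Cells of the HepG2 human liver line bear multiple cis-driven reporter transcription units. Reporter mRNA after 24 h exposure is reverse-transcribed, amplified, labelled and resolved by capillary electrophoresis, with gain- or loss-of-signal fitting relative to DMSO.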

[3] = ATG_NF_kB_CIS: Attagene CIS-FACTORIAL HepG2 Assay for human Nuclear Factor Kappa B (NF-kB) (AID 2282991); conditions: HepG2 Attagene cis-factorial NF-kB reporter mRNA; actives raise or lower the signal
Summary of the method: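 HepG2 cells transfected with cis-promoter-driven reporter units, so endogenous transcription factor activity is measured. Reporter mRNA quantified 24 h after dosing by RT-PCR and capillary electrophoresis, with bidirectional fitting against DMSO.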

[4] = ATG_NRF2_ARE_CIS: Attagene CIS-FACTORIAL HepG2 Assay for human Nuclear Factor Erythroid 2 Related Factor 2 (NFR2) response to Antioxidant Response Elements (ARE) (AID 2282992); conditions: HepG2 Attagene ARE/NRF2 reporter, transcription factor activity; actives raise or lower the signal;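 for AC50: reporter mRNA level measured by RT-PCR and capillary electrophoresis fluorescence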
Summary of the method: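 HepG2 cells transiently transfected with multiplexed cis-element reporter constructs, 24 h after chemical dosing; reporter mRNA quantified by RT-PCR, fluorescent primer extension, HpaI digestion and capillary electrophoresis. Bidirectional fit relative to DMSO.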

[5] = ATG_Oct_MLP_CIS: Attagene CIS-FACTORIAL HepG2 Assay for human Octamer-Binding Transcription Factor (Oct) (AID 2282993); conditions: HepG2 Attagene cis-factorial Oct reporter, mRNA; actives raise or lower the signal
Summary of the method: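 HepG2, transient MRTU transfection, cis promoter elements; 24 h dosing; RT-PCR/CE fluorescence read-out of reporter mRNA; fit both directions vs DMSO.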

[6] = BSK_3C_TissueFactor: BioMAP Diversity Plus: 3C Assay for Tissue Factor Biomarker Activity (AID 2282997); conditions: BioMAP 3C HUVEC, tissue factor biomarker readout; actives raise or lower the signal
Summary of the method: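 Primary human umbilical vein endothelial cells in the 3C system were exposed to test chemical for 24 h, then Tissue Factor measured by ELISA. Activity was fitted bidirectionally against DMSO as negative control and baseline.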

[7] = BSK_3C_uPAR: BioMAP Diversity Plus: 3C Assay for Urokinase-type plasminogen activator receptor (uPAR) Biomarker Activity (AID 2282998); conditions: BioMAP 3C HUVEC, uPAR biomarker ELISA; actives raise or lower the signal
Summary of the method: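 A multiplexed primary-cell system built on human umbilical vein endothelium was used, with chemical present for 24 h before reading. Cell-surface uPAR was detected by ELISA; signal change in either direction counted against DMSO.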

[8] = BSK_3C_VCAM1: BioMAP Diversity Plus: 3C Assay for Vascular cell adhesion molecule 1 (VCAM1) Biomarker Activity (AID 2282999); conditions: BioMAP 3C HUVEC, VCAM1 ELISA, cytokine-stimulated; actives raise or lower the signal
Summary of the method: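 Endothelial cells from human umbilical vein are treated with test chemical. At 24 h, VCAM-1 is measured by ELISA, and responses in either direction are fitted relative to DMSO.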

[9] = BSK_4H_Eotaxin3: BioMAP Diversity Plus: 4H Assay for Eotaxin 3 Biomarker Activity (AID 2283000); conditions: primary human endothelial cells (HUVEC); actives raise or lower the signal
Summary of the method: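 HUVEC, 24 h post-dose, ELISA for Eotaxin-3/CCL26. Gain or loss of signal fitted bidirectionally vs DMSO baseline.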

[10] = molecular target: Cellular tumor antigen p53 (Homo sapiens) (UniProt P04637); experiment: ATG_p53_CIS: Attagene CIS-FACTORIAL HepG2 Assay for human p53 Transcription Factor (AID 2282994); conditions: HepG2 p53 cis-element reporter, Attagene mRNA; actives raise or lower the signal
Summary of the method: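 HepG2 cells transiently transfected with cis-regulated multiple reporter transcription units, dosed 24 h. Reporter mRNA measured by RT-PCR, 6-FAM primer extension, HpaI digestion and capillary electrophoresis; bidirectional fit relative to DMSO.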

Measured: AC50

Chain of Myc proto-oncogene protein (Homo sapiens) (P01106 whole entry, looked up): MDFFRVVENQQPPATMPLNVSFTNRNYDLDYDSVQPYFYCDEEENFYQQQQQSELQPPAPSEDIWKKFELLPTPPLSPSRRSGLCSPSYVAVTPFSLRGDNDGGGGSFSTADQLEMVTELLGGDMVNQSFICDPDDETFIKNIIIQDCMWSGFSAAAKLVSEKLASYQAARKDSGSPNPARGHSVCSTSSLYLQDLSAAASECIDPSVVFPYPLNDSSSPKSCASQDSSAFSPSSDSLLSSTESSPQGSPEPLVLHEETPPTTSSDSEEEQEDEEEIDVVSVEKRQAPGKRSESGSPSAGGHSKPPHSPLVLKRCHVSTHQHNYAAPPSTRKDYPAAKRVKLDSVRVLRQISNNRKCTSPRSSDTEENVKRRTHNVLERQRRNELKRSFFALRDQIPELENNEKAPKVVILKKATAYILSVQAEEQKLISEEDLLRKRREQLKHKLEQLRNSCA
Chain of Cellular tumor antigen p53 (Homo sapiens) (P04637 whole entry, looked up): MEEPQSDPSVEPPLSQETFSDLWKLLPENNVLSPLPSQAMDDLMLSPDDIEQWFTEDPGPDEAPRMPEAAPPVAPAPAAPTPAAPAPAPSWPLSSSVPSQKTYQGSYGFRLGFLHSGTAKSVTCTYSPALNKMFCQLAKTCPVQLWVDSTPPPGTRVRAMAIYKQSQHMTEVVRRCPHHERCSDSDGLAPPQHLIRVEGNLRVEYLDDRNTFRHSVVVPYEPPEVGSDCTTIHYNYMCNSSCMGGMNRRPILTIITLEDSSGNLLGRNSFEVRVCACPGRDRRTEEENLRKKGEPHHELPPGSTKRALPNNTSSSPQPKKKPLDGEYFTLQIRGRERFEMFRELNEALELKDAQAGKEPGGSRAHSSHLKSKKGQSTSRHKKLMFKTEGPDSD

Clc1ccccc1Cl
not listed: [10]
inactive: all other assays above

c1ccc(C2CO2)cc1 (stereo unspecified)
not listed: [3] | [8]
inactive: all other assays above

Clc1ccc(C(c2ccc(Cl)cc2)C(Cl)(Cl)Cl)cc1
active: [1] 42.1 µM | [4] 36.4 µM | [6] 27.7 µM | [7] 15.2 µM | [9] 30.1 µM
inactive: [3] | [5] | [10]

CC(C)(O)c1cnn2c(-c3ccc(F)c(-c4c(F)cccc4C#N)c3)cnc2n1
inactive: [1] | [3] | [5]
active: [4] 19.8 µM | [10] 8.54 µM | [6] 28.2 µM | [7] 31.3 µM | [8] 35.3 µM | [9] 33.6 µM

Clc1ccc(C(c2ccc(Cl)cc2)C(Cl)Cl)cc1
inactive: [3] | [10]
active: [1] 60.5 µM | [2] 44.6 µM | [4] 51.1 µM | [5] 49.7 µM | [9] 28.7 µM

CCCCOC(=O)c1ccccc1C(=O)OCc1ccccc1
active: [4] 48.3 µM
not listed: [2] | [8]
inactive: all other assays above

O=P(OCCCl)(OCCCl)OCCCl
not listed: [3] | [6] | [8]
inactive: all other assays above

[Cl-].[Cl-].[Hg+2]
inactive: [1] | [2] | [5]
active: [4] 5.59 µM | [10] 55.4 µM | [6] 34.8 µM | [7] 34.1 µM | [8] 20 µM | [9] 30.9 µM

c1ccc2c(c1)-c1cccc3cccc-2c13
active: [6] 0.669 µM
not listed: [2]
inactive: all other assays above

CCC12COCN1COC2
not listed: [2]
inactive: all other assays above

CC(C)COC(=O)c1ccccc1C(=O)OCC(C)C
inactive: [1] | [2] | [9]
active: [4] 36 µM | [5] 83 µM | [6] 12.4 µM | [8] 26.8 µM

C=CCc1ccc2c(c1)OCO2
not listed: [2] | [7]
inactive: all other assays above

CN(C)c1ccccc1
not listed: [3] | [6] | [8]
inactive: all other assays above

CCCCCCCCCCCCCN1CC(C)OC(C)C1 (stereo unspecified)
active: [4] 47 µM
not listed: [3]
inactive: all other assays above

Nc1cc(Cl)cc(C(=O)O)c1Cl
not listed: [3] | [6] | [8]
inactive: all other assays above

Cn1cc(-c2ccccc2)c(=O)c(-c2cccc(C(F)(F)F)c2)c1
active: [3] 100 µM | [4] 44.2 µM
inactive: [1] | [2] | [5] | [10] | [9]

Cc1ccc(N=C=O)cc1N=C=O
not listed: [2] | [8]
inactive: all other assays above

CN(C)C(=O)Nc1ccc(Cl)cc1
not listed: [2] | [6] | [7]
inactive: all other assays above

[As]#[In]
inactive: [1] | [3] | [4] | [5] | [10] | [9]

CC(C)(C)OOC(C)(C)CCC(C)(C)OOC(C)(C)C
active: [4] 75.2 µM
inactive: [1] | [5] | [10] | [6] | [9]

CC(C)N(Cc1ccccc1)C(=O)C(C)(C)C
not listed: [2] | [6] | [8]
inactive: all other assays above

CC(C)(C)C(O)(CCc1ccc(Cl)cc1)Cn1cncn1 (stereo unspecified)
active: [4] 88.8 µM
not listed: [2] | [7] | [8]
inactive: all other assays above

OCCOCCO
inactive: [1] | [4] | [5] | [7] | [8] | [9]

CCCCCCCCn1sccc1=O
active: [1] 17.2 µM | [3] 21.1 µM | [5] 15.9 µM | [10] 19.9 µM | [6] 11.7 µM | [9] 9.13 µM
inactive: [4]

CCOC(=O)[C@]1(c2ccccc2)Oc2ccccc2[C@@H]1N
active: [1] 46.4 µM | [3] 33 µM | [4] 34.7 µM | [5] 28.8 µM | [9] 29.6 µM
inactive: [8]

CC(O)CCO (stereo unspecified)
not listed: [2] | [6] | [7]
inactive: all other assays above

CCOc1cccc(C2(N3CCN(c4ccccc4)CC3)CCC(C)CC2)c1 (stereo unspecified)
not listed: [2] | [3] | [7]
inactive: all other assays above

Nc1ccc(Oc2ccc(N)cc2)cc1
not listed: [2] | [6] | [8]
inactive: all other assays above

CCCCC(CC)COC(=O)c1ccc(C(=O)OCC(CC)CCCC)c(C(=O)OCC(CC)CCCC)c1 (stereo unspecified)
inactive: [1] | [3] | [4] | [5] | [10] | [9]

O=C(N[C@H](c1ccccc1)[C@@H]1CN2CCC1CC2)c1c(Cl)ccc(C(F)(F)F)c1Cl
active: [4] 3.02 µM | [7] 17.7 µM
not listed: [2] | [6]
inactive: all other assays above

Nc1ccc(N=Nc2ccccc2)cc1
inactive: [1] | [10] | [6] | [7] | [9]
active: [4] 3.6 µM | [5] 36.2 µM

c1ccc(NNc2ccccc2)cc1
active: [4] 27.8 µM
not listed: [2] | [6] | [7]
inactive: all other assays above

COc1cc(C=O)cc2c1[C@H](COC(N)=O)[C@]1(OC(C)=O)ON2C[C@H]2[C@@H]1N2C(C)=O
active: [1] 52 µM | [4] 17 µM | [5] 0.179 µM | [10] 5.95 µM | [9] 6.01 µM

CS(=O)(=O)NC(=O)c1cc(Oc2ccc(C(F)(F)F)cc2Cl)ccc1[N+](=O)[O-]
not listed: [2] | [3] | [7]
inactive: all other assays above

N#CC(Br)Br
active: [4] 74.8 µM
not listed: [2] | [8] | [10]
inactive: all other assays above

Cc1ccc(N)c(N)c1
active: [4] 8.84 µM | [5] 42.3 µM | [8] 5.57 µM
not listed: [2] | [6]
inactive: all other assays above

O=C(Oc1ccc(Br)cc1)N1CCN2CCC1CC2
active: [3] 60.9 µM | [10] 64.9 µM
inactive: [1] | [4] | [5] | [8] | [9]

C1=Cc2cccc3cccc1c23
not listed: [2] | [6] | [8]
inactive: all other assays above

O=C(O)C1C2CCC(O2)C1C(=O)O (stereo unspecified)
active: [4] 34.7 µM | [5] 75.4 µM | [10] 100 µM
inactive: [1] | [6] | [9]

CC(C)(OOC(C)(C)c1ccccc1)c1ccccc1
inactive: [3] | [10]
active: [1] 59.1 µM | [4] 29.1 µM | [5] 59.6 µM | [8] 27.7 µM | [9] 29.9 µM

CCC(C)c1ccc(O)cc1 (stereo unspecified)
active: [3] 100 µM | [4] 67.3 µM | [5] 67.9 µM
not listed: [2] | [7]
inactive: all other assays above

N#CC(Br)(Br)C(N)=O
active: [3] 157 µM | [4] 100 µM
inactive: [1] | [5] | [10] | [8] | [9]

COC(=O)Nc1nc2ccccc2[nH]1
inactive: [1] | [5] | [10]
active: [4] 21.4 µM | [7] 10.9 µM | [9] 20 µM

ClC1=C(Cl)[C@]2(Cl)[C@H]3[C@H]([C@@H]4C=C[C@H]3C4)[C@@]1(Cl)C2(Cl)Cl
active: [4] 50.5 µM | [5] 25.1 µM | [6] 28.5 µM | [7] 16.1 µM | [9] 34.1 µM
inactive: [1] | [10]

O=[N+]([O-])C(Br)(CO)CO
inactive: [1] | [3] | [4]
active: [5] 156 µM | [6] 27.1 µM | [7] 30.5 µM | [9] 27.7 µM

Reference: PubChem BioAssay (EPA / NIEHS)
